Screening results: PubChem BioAssay, National Center for Advancing Translational Sciences (NCATS)
Compounds with a hit are over-represented: about 2.3% of the library has one in this group of screens.
15-hLO-2 inh – blocks human 15-lipoxygenase 2 activity. O15296. purified 15hLO-2, xylenol orange hydroperoxide absorbance. Potency, µM (titrated, usually from 57.1 µM), inactives show at the top dose activity change, negative = inhibition, usual class: inhibitors. 110,000 tested, 0.56% active; also: potency is read from the fitted curve at half-maximal effect; % is scaled to controls: 0 for no effect and ±100 for the full control effect; nearly all actives have a fitted effect of over 60% in size
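Enzyme 50 nM, AA 45 uM, 25 mM Hepes pH 7.5 + 0.01% Triton X-100; cpd preinc 15 min RT, rxn 90 min RT; stop/detect with 200 uM XO + 300 uM Fe(II) in 50 mM H2SO4, 30 min; A573/A405.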
ALOX15 inhib – blocks human 15-lipoxygenase activity; P16050; purified 15hLO-1, xylenol orange hydroperoxide absorbance; Potency, µM (top dose mostly 57.1 µM), for inactives: at the highest dose activity change, negative = inhibition, hits mostly inhibitors; 74,000 tested, 1.4% active; AID 887; also: potency is read from the fitted curve at half-maximal effect; % is scaled to controls: 0 for no effect and ±100 for the full control effect; nearly all actives have a fitted effect of over 55% in size
Target sequence (P16050 whole entry, looked up): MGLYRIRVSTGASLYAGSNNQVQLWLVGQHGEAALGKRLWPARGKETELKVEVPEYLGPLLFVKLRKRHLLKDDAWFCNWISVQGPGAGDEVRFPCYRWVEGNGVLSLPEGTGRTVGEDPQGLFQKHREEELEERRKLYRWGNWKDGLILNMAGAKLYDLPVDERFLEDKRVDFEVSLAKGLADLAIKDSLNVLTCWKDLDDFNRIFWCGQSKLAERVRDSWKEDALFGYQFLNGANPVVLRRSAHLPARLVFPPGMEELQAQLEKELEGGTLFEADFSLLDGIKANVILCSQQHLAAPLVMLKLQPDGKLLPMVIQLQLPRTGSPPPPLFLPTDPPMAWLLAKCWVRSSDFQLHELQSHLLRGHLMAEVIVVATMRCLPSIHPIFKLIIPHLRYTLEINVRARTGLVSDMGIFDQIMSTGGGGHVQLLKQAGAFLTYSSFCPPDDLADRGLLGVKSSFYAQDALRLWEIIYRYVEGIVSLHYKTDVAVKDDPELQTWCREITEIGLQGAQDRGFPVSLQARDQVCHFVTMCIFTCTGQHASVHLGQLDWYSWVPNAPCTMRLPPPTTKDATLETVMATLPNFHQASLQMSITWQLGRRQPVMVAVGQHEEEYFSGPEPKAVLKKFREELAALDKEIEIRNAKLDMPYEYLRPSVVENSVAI
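Compounds were preincubated 15 min at room temperature with 40 nM purified human enzyme (25 mM Hepes pH 7.5, 0.01% Triton X-100); 50 uM arachidonic acid reacted 6 min. Fe-xylenol orange detection, 30 min, absorbance ratio 573/405 nm.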
Epigenetic mod – epigenetic GFP locus derepression in mouse cells; mouse C127i GFP locus derepression, cytometry, 30 h; Potency, µM (series often up to 46.1 µM), for inactives: top-dose GFP derepression (activation); 68,000 tested, 0.09% active; AID 597; also: % of control where 0% means no effect
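Read-out is the number of GFP-positive cells, scored as fluorescent objects 20 to 120 um wide, reflecting derepression of a silenced CMV-GFP reporter in murine C127i cells after 30 h compound exposure at 37 C.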
HBB splicing – hemoglobin beta splicing modulation. Potency, µM (doses to about 46.1 µM), for the others: at the top dose activation, most hits filed as activators. HBB splicing reporter cell assay, activation; EGFP reporter with mutant IVS2-654 intron; response scale: normalised to 500 nM splice-correcting PNA. 65,000 tested, 0.06% active; also: potency is read from the fitted curve at half-maximal effect; 0% is about no effect
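HeLa cells stably expressing EGFP interrupted by mutant beta-globin intron 2 (IVS2-654), 500/well in 2% FCS. Treated with compound for 2 days at 37C. Splicing correction scored as total well GFP intensity (488 nm excitation, 500-520 nm emission); 500 nM antisense PNA served as control.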
Tau filament bind – binders of human tau filaments; recombinant tau filaments, thioflavin S fluorescence, 15 h; filaments grown with octadecylsulfate alongside compound; Potency, µM (top dose mostly 57.1 µM), inactives show top-dose activity change, negative = inhibition; 71,000 tested, 2% active; AID 596;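 also: potency is read from the fitted curve at half-maximal effect; % is scaled to controls: 0 for no effect and ±100 for the full control effect; actives lower thioflavin S fluorescence by blocking filaments or displacing dye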
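Tau 2 uM in ThS buffer dispensed; compound added; 60 uM ODS added (finals 1 uM tau, 30 uM ODS); 15 h 37 C; fluor ex450/em510.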
UbGFP stabilizer – inhibits proteasome, raising ubiquitin-GFP reporter fluorescence; Ubiquitin-GFP reporter cells, proteasome inhibition, GFP fluorescence; response scale: untreated = 0%, 10 µM MG-132 = 100%; Potency, µM (titrated, usually from 45.9 µM), inactives show top-dose activation (GFP accumulation), most hits filed as activators; 67,000 tested, under 10 active; AID 526; active = well fitted activation curve with a large enough effect, not every such curve was filed as active; inconclusive = small, poorly fitted or top-dose-only effect, or another doubt; inactive = no such curve, though single readings can be large or run the other way; also: potency is read from the fitted curve at half-maximal effect
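GFP accumulation read-out: laser plate cytometry counting ubiquitin(G76V)-GFP-expressing U2OS cells after 4 hr compound exposure at 37 °C. Titrations spanned 46 uM to 2.9 nM; 0% = basal, 100% = 10 uM MG-132; concentration-response curves fitted.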
* hit, by the source's call; i = inactive; u = inconclusive; x = no result shown; [ ] = another dose, or the depositor's remark. Unless noted, calls follow the shape of the dose curve; as a rule, active = well fitted curve in the direction sought with a large enough effect; inconclusive = small, poorly fitted or top-dose-only effect, or another doubt; inactive = no such curve, though single readings can be large; an effect the other way counts as inactive or inconclusive.

SMILES	15-hLO-2 inh	ALOX15 inhib	Epigenetic mod	HBB splicing	Tau filament bind	UbGFP stabilizer
OC(COCc1ccccc1)Cn1cnc2ccccc21 (centres undefined)	7%	x	x	x	x	x
COc1ccc(OC)c(S(=O)(=O)NCc2ccccc2)c1	-5%	9%	-2%	-1%[57.5 µM]	10%	-5%
CN1CCc2c(sc3c2c(=O)n(-c2ccccc2)c2nnc(SCc4ccc(F)cc4)n32)C1	x	u	4%	-1%[0.369 µM]	4µM*	-4%
COc1cccc(-c2cc(N(C)Cc3ccco3)ncn2)c1	7%	-2%	2%[9.22 µM]	2%	5%	-5%
CC(=O)N1CCN(c2ccc(NCc3ccccc3)cc2)CC1	u	7.9µM*	0%	x	16µM*	-5%
Cc1ccc2oc(-c3ccccc3)c(O)c(=O)c2c1	-19%	5%[25.6 µM]	0%[9.22 µM]	x	32µM*	1%
Cc1ccc2c(c1)NCCO2	-26%	-15%	3%	-1%	32µM*	-3%
Nc1nc(NCCc2ccc(O)cc2)nc2nc(-c3ccco3)nn12	9%	-10%[25.6 µM]	0%	x	32µM*	3%
C[C@H](NC(=O)/C(C#N)=C/c1ccc(O)c(O)c1)c1ccccc1	u	0.25µM*	0%	1%	u	4%
O=c1cc(CNC2CCCCC2)c2ccccc2[nH]1	-6%	u	0%	-3%	5%	-2%
CN1CCN(/C=N/c2sc3c(c2C#N)CCCCC3)CC1	26%	x	5%[20.6 µM]	x	x	x
CCCCc1ccc(/C=C2\C(=O)c3ccccc3C(O)=C2C(=O)OCC)cc1	10µM*	x	x	x	x	x
Cc1cc2cc(CNC(=O)c3cc4ccccc4o3)ccc2n1C	-2%	u	1%	0%	16µM*	7%
O=NC1=C(c2c(O)[nH]c3ccccc23)CCCC1	-8%	3%	0%	0%[9.22 µM]	-11%	0%
CCc1cccc2nc3c(c([Si](CC)(CC)CC)c12)Cn1c-3cccc1=O	-22%	x	x	3%	20µM*	x
CCOc1ccc(C(=O)Nc2ccc(N3CCN(C)CC3)cc2)cc1Br	31%	u	-2%	-1%	10µM*	1%
O=C(Nc1c(F)cc(F)cc1Br)c1cc(-c2ccco2)on1	-11%	-14%	0%	-2%	-9%	-9%
O=C(CCCc1ccccc1)Nc1cccnc1	2%	x	x	x	x	x
Cc1cc2ncn(CC(=O)O)c2cc1C	-5%[11.4 µM]	0%[11.4 µM]	2%[9.22 µM]	4%[9.22 µM]	-6%[11.4 µM]	11%[9.17 µM]
O=C(CSc1nnc(-c2cccs2)n1CC1CCCO1)c1cc2ccccc2o1 (centres undefined)	-29%	-14%	3%	0%[57.5 µM]	16µM*	0%
Cc1noc(C)c1-c1cncnc1NCc1cccnc1	-8%	u	0%[9.22 µM]	-1%	-12%	4%
CC#C[C@@]1(O)CC[C@@H]2[C@@H]3CCC4=CC(=O)CCC4=C3[C@@H](c3ccc(N(C)C)cc3)C[C@]21C	x	x	-3%	0%	32µM*	7%
CC(=O)C(Sc1nc(N2CCOCC2)nc(N2CCOCC2)n1)C(=O)Nc1ccccc1 (centres undefined)	1%	16µM*	0%	-1%	23%	-6%
CC[C@@H](Nc1ncnc2nc[nH]c12)C(=O)O	-4%[11.4 µM]	-2%[11.4 µM]	-2%[9.22 µM]	4%[9.22 µM]	6%[11.4 µM]	-1%[9.17 µM]
Cc1sc(N)c(C(=O)c2cccc(C(F)(F)F)c2)c1C	-30%	-13%[25.6 µM]	1%	x	32µM*	7%
SMILES	15-hLO-2 inh	ALOX15 inhib	Epigenetic mod	HBB splicing	Tau filament bind	UbGFP stabilizer
CC(C)=CCC/C(C)=C/CC/C(C)=C/CO	4%	u	x	x	x	x
c1nc(N2CCCC2)c2[nH]cnc2n1	x	3%	2%	-1%	2%	5%
CC1=C(C#N)c2nc(N)c(C#N)c(C)c2/C1=C\c1ccccc1	x	40µM*	2%	-1%[57.5 µM]	-7%	-5%
CO[C@H]1COC(=O)[C@H](C)COC(=O)[C@H](C)NC(=O)C/C=C\[C@H]1C	x	6%[11.4 µM]	x	1%[9.22 µM]	x	x
O=c1oc2ccccc2c(O)c1/C=N/c1nc(-c2ccc(O)c(O)c2)cs1	-11%[11.4 µM]	u	-7%[9.22 µM]	4%[9.22 µM]	-7%[11.4 µM]	0%[9.17 µM]
CC(=O)[C@H]1CC[C@@H]2[C@]1(C)CC=C1[C@]23C=C[C@]2(C[C@H](O)CC[C@@]12C)[C@H](C(=O)O)[C@@H]3C(=O)O	-8%[11.4 µM]	7%[11.4 µM]	2%[9.22 µM]	0%[9.22 µM]	-3%[11.4 µM]	1%[9.17 µM]
CC(=O)Nc1nc(C)c(-c2csc(Nc3ccc(O)cc3)n2)s1	u	13µM*	0%	x	u	-4%
CC1(C)CC(=O)C2=C(C1)Oc1ncn(Cc3ccco3)c(=N)c1C2c1ccccc1 (centres undefined)	-4%	-7%	0%	-1%	16µM*	6%
COc1cc(CN2CCCCC2)cc2cc(C(=O)O)c(=O)oc12	0%[11.4 µM]	5%[11.4 µM]	6%[9.22 µM]	-2%[9.22 µM]	4%[11.4 µM]	-11%[9.17 µM]
CCN(CC)CC[n+]1ccc2c(C)c3[nH]c4ccccc4c3c(C)c2c1	32%[11.4 µM]	-12%[11.4 µM]	2%[9.22 µM]	u	119%[11.4 µM]	-4%[9.17 µM]
CC(C)OC(=O)CN1C(=O)S/C(=C/c2ccc(N3CCCCC3)o2)C1=O	13µM*	x	x	x	x	x
CC1=NN(c2ccccc2)C(=O)[C@@H]1N=Nc1ccc(S(N)(=O)=O)cc1	-10%[11.4 µM]	4%[11.4 µM]	-3%[9.22 µM]	2%[9.22 µM]	4µM*	-5%[9.17 µM]
COCCOC(=O)C(C#N)c1nc2ccccc2nc1N1CCN(Cc2ccccc2)CC1 (centres undefined)	5%	-8%	2%	3%[0.369 µM]	u	-3%
CCOc1ccc2nc(NC(=O)c3ccoc3C)sc2c1	17%	4µM*	2%	-1%[0.0738 µM]	134%[11.4 µM]	16%[9.17 µM]
Cn1c(-c2ccccc2)cc2c3no[n+]([O-])c3ccc21	-5%	-3%	22%	4%[0.369 µM]	10µM*	-2%
Clc1ccccc1OCc1nc(-c2ccc(Br)o2)no1	-16%	x	x	x	x	x
O=C(Nc1nc(-c2ccccn2)cs1)c1ccc(Cl)s1	35%	42%	x	-2%	118%	-6%
C1CCCNCC1	-9%	4%	x	1%	7%	x
Nc1c2c(nc3ccccc13)CCC[C@H]2O	-2%	3%	-1%	2%	0%	1%
CC(=O)N1CCN(c2ccc(NCc3cccs3)cc2)CC1	25µM*	13µM*	-2%	0%	25µM*	1%
COc1ccc(Cn2c(-c3ccco3)nc3oc4cc(OC)ccc4c(=O)c3c2=O)cc1	-2%	-1%	2%	3%	10µM*	3%
CCCn1cnc2c(c1=O)c1nc3ccccc3nc1n2Cc1ccccc1OC	-6%	-2%	0%	1%[0.369 µM]	-18%	x
